Assay results from PubChem BioAssay AID504454 (NMMLSC, 2011).
Out of some 340,000 compounds screened, about 1,400 (0.41%) were called active. The list comes from a sample in which actives are over-represented; it also holds similar structures and randomly drawn compounds. A number with no mark means an inactive call.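 Rule for the calls: active = response above a set limit, near 3 SD of response in nonfluorescent compounds (cut at about 42% in these data); inactive = the rest.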

Target: Beta-2 adrenergic receptor (Homo sapiens) (UniProt P07550)
Test: beta2AR agonists driving receptor internalization, primary screen, cell-based, FAP fluorogen, flow cytometry (AID 504454)
Conditions: Am2.2-beta2AR cells, active compounds read high, concentration not given here

Beta-2 adrenergic receptor (Homo sapiens), sequence (P07550 whole entry, looked up): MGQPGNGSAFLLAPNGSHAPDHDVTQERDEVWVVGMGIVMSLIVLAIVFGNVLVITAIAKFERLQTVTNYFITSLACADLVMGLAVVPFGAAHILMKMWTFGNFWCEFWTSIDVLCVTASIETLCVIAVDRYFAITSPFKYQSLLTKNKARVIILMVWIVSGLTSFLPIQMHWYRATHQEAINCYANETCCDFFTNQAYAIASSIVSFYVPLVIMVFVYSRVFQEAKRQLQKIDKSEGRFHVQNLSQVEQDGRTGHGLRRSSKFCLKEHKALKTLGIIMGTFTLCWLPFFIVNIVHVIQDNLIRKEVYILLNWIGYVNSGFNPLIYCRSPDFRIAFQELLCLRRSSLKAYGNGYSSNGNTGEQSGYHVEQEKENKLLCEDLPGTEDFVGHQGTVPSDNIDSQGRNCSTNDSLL

| SMILES | response |
| --- | --- |
| Cc1ccc2c(c1)C1CN(C)CCC1N2C(=O)Cn1nnc(-c2ccccc2F)n1 (stereo not given) | 3.52% |
| COc1ccc(N2C(=O)/C(=C/c3ccco3)C(=O)NC2=S)cc1 | 11.6% |
| O=C(N/N=C/c1c(O)n(C2CC2)c(=S)[nH]c1=O)c1ccccc1 | 88.2% (active) |
| Cc1c(Oc2cc(NN3CCCCC3)c([N+](=O)[O-])cc2[N+](=O)[O-])cccc1[N+](=O)[O-] | -2.15% |
| O=C1NC(=O)N(Cc2ccco2)C(=O)/C1=C\c1ccc(-c2ccc(F)cc2)o1 | 47.3% (active) |
| CCC(=O)c1ccc(OCC(=O)N2CCN(CC(=O)Nc3ccc(C)cc3)CC2)cc1 | 80.6% (active) |
| Cc1ccc(C(C)C)c(OCC(=O)N2CCN(CC(=O)N3CCOCC3)CC2)c1 | 1.49% |
| O=C(N/N=C/c1c(O)n(Cc2ccccc2)c(=O)[nH]c1=O)c1ccccc1 | -4.99% |
| CCCC(C)n1[nH]c(=O)c2c1NC(=O)CSC2c1ccc(OC)c(OC)c1 (stereo not given) | -2.18% |
| Cc1ccc(N2C(=O)NC(=O)C(CCc3ccncc3)(Cc3cccc(Cl)c3Cl)C2=O)cc1 (stereo not given) | -11.4% |
| C[C@]12CCC3C(CC[C@H]4[C@H](O)[C@H](O)CC[C@]34C)C1CCC2=O (stereo not given in full) | 0.88% |
| CN1CCC[C@@H]1CCO[C@](C)(c1ccccc1)c1ccc(Cl)cc1 | 7.46% |
| CCN(N=Nc1nonc1OC)c1nonc1OC | -1.92% |
| CCc1ccc(OCC(=O)N2CCN(CC(=O)Nc3ccccc3Cl)CC2)cc1 | 1.84% |
| CCC(=O)CC(c1ccc([N+](=O)[O-])cc1)c1c(O)c2ccccc2oc1=O (stereo not given) | 8.6% |
| O=C1NC(=O)C(CCc2ccccn2)(Cc2cccc(Cl)c2Cl)C(=O)N1c1ccc(Br)cc1 (stereo not given) | 51.1% (active) |
| O=C(N/N=C/c1c(O)n(C2CC2)c(=S)[nH]c1=O)c1ccccc1Cl | -2.3% |
| NC(=O)Nc1cccc(C(F)(F)F)c1 | -1.13% |
| O=C1NC(=O)N(CCc2ccc(F)cc2)C(=O)/C1=C/C=C/c1ccccc1 | 18.2% |
| COc1ccc(C(=O)CC2C(=O)N(C)C(=O)N(C)C2=O)cc1 | 8.45% |
